Compounds with a hit are over-represented: about 1.6% of the library has one in this group of screens.
gsp ag = agonists of gsp mutant (McCune-Albright syndrome) | gsp mutant cells, cAMP HTRF, 30 min | Potency, µM (top dose mostly 76.9 µM), hits mostly activators | 340,000 compounds, 0.13% hits | AID 624287; active means well fitted activation curve with a large enough effect; inconclusive means small, poorly fitted or top-dose-only effect, or another doubt; inactive means no such curve, though single readings can be large or run the other way; cell line not stated here;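 further: phosphodiesterase inhibitor Ro 20-1724 added with compounds to block cAMP breakdown; nearly all actives have a fitted effect of over 60% in size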
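Cells in DMEM/10% FBS with G418 were pretreated with compounds in DMSO plus […] (300 uM stock) for 30 min at 37C. cAMP was measured by HTRF (cAMP-d2 plus anti-cAMP antibody-K) after 30 min at room temperature.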
FUS suppressor = FUS proteinopathy suppression in yeast | AID 1347120 | 390,000 compounds, 0.24% hits | Potency, µM (top dose mostly 76.6 µM), actives largely listed as activators | S. cerevisiae FUS-expressing, growth rescue, OD600, 24 h; further: nearly all actives have a fitted effect of over 55% in size
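Toxicity suppression screen in FUS-yeast. Cells induced with 2% galactose, starting OD 0.005, treated 24hr at 30C with compounds at multiple final concentrations; growth by OD600.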
ALOX12 inh = blocks human arachidonate 12S-lipoxygenase. P18054. purified 12hLO, xylenol orange hydroperoxide absorbance. Potency, µM (top dose mostly 108 µM), usual class: inhibitors. 580,000 compounds, 1.1% hits. AID 1671190
Target sequence (P18054 whole entry, looked up): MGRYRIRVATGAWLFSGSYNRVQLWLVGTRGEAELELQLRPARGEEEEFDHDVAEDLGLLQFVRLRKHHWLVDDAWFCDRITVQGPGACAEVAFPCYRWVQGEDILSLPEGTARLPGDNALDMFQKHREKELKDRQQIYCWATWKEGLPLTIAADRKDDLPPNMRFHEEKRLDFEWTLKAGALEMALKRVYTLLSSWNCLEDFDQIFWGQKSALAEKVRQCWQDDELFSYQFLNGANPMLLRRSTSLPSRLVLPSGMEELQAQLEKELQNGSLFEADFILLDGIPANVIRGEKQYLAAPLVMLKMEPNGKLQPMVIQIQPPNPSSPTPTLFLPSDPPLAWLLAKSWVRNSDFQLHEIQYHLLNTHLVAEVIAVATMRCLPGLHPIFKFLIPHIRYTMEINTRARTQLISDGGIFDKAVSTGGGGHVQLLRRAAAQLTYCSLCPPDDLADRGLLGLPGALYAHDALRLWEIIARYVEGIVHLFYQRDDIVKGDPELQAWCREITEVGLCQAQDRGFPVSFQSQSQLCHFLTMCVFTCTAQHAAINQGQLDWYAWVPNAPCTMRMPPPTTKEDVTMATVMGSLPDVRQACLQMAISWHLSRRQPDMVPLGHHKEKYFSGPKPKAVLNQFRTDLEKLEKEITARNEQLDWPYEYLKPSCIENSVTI
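Hydroperoxide product was detected by ferrous iron/xylenol orange as the 573 to 405 nm absorbance ratio. Arachidonic acid at 40 uM (final) was turned over for 30 min at room temperature by 150 nM human 12hLO, pH 7.0 Hepes buffer, after 15 min compound preincubation.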
Mito fusion act = blocks mitochondrial division or promotes mitochondrial fusion; Potency, µM (doses to about 46.1 µM), actives largely listed as activators; S. cerevisiae fusion-defective mutant growth rescue, CellTiterGlo 48 h; AID 485298; 320,000 compounds, 0.23% hits; further: nearly all actives have a fitted effect of over 45% in size
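Luminescent cell viability in 1536-well qHTS format served as the measure of rescued growth in ts fusion-mutant S. cerevisiae cultured on non-fermentable YPEG for 48 hours at 37C.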
gsp antagonist = gsp mutant antagonism; gsp-mutant cells, cAMP HTRF, 30 min; Potency, µM (series often up to 76.9 µM), actives largely listed as inhibitors; 340,000 compounds, 0.4% hits; calls by dose curve; cell line not stated here;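 further: intracellular cAMP measured with PDE inhibitor Ro 20-1724 present during compound exposure; nearly all actives have a fitted effect of over 65% in size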
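Measurement of cellular cAMP by homogeneous time-resolved fluorescence following a 30 min compound exposure at 37C. The PDE inhibitor […] was present throughout; the assay buffer was DPBS with 0.05% BSA and 0.005% Tween 20.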
Hits are given with their value; n = inactive; u = inconclusive; x = no result shown; ! = not active in a repeat; [ ] = dose if it differs, or a comment. Unless noted, the call rests on the fitted dose curve; in most records, active means well fitted curve in the direction sought with a large enough effect; inconclusive means small, poorly fitted or top-dose-only effect, or another doubt; inactive means no such curve, though single readings can be large; an effect the other way counts as inactive or inconclusive.

SMILES	gsp ag	FUS suppressor	ALOX12 inh	Mito fusion act	gsp antagonist
CCCNC(=O)Cc1c[nH]c2ccccc12	x	x	n	x	x
Cc1cc(NC(=O)CNc2cc(S(=O)(=O)N3CCOCC3)ccc2N2CCCCC2)no1	x	x	n	x	x
CC(C)Oc1ccc(C(CCNCc2ccc(O)cc2)c2ccccc2)cc1 (stereo not given)	n	n	40µM	n	n
Cc1ccc(-c2cc(C(=O)Nc3ccccc3C)c3ccccc3n2)o1	u	n	5.01µM	n	n
CCc1ccc2cc(C(=O)O)[nH]c2c1	x	x	n	x	x
CC(Sc1cccc2cccnc12)C(=O)NC(=O)NC(C)(C)C (stereo not given)	x	x	13µM	x	x
CC1CCN(C(=O)CCC[C@H]2NC[C@@H]3C[C@H]2CN(Cc2ccccc2)C3)CC1	x	x	10µM	x	x
O=C1NCCCCC1NC(=O)C1CCCO1 (stereo not given)	x	x	n	x	x
CN(C)Cc1ccccc1-c1cc(N(C)C)ncn1	x	x	40µM	x	x
COc1cccc(-n2c(Cc3cc(=O)[nH]c(=O)[nH]3)nnc2SCC(=O)N2CCCCC2)c1	n	n	8.91µM	n	n
CCc1nc(N2CCN(C(=O)CCCl)CC2)c2c3c(sc2n1)CCCC3	n	n	n	x	x
CC(C)C(=O)NC(=S)/C=C1/N(C)c2ccccc2C1(C)C	n[15.4 µM]	n	35.5µM	n	n
COc1ccc(C(=O)Nc2ccc3oc(-c4ccccc4C)nc3c2)cc1OC	x	x	n	x	x
Cc1ccc(C(=O)N/N=C\c2ccc([N+](=O)[O-])o2)cn1	8.91µM	n	n	n	n
CCOc1ccccc1Nc1nc(-c2sc(NC(=O)c3ccco3)nc2C)cs1	x	n	n	n	n
COc1ccccc1CC1S/C(=N/N=C/c2ccco2)NC1=O (stereo not given)	n	n	n	n	28.2µM
CCOC(=O)c1sc(N2C(=O)C(O)=C(C(=O)c3ccc(C)o3)C2c2cccc([N+](=O)[O-])c2)nc1C (stereo not given)	u	n	u	n	u
FC(F)(F)c1cnc(NNC(=S)Nc2ccc(Cl)cc2)c(Cl)c1	n	n	44.7µM	u	n
CCc1ccc(OCC(=O)NNC(=O)C2CCN(c3ncnc4sc(C)c(C)c34)CC2)cc1	n	n	n	n	n
CCCCOCCCNC(=O)CCC(=O)NC1CCCCCCCCCCC1	x	x	n	x	x
Cc1oc(-c2ccccc2)nc1CC(=O)Nc1cccc(C(=O)Nc2ccncc2)c1	x	x	n	x	x
COc1cc(OC)c(NC(C)c2nnc(-c3cccs3)o2)cc1Cl (stereo not given)	x	x	n	x	x
Clc1ccccc1-c1noc(CCc2nc3ccccc3[nH]2)n1	x	x	n	x	x
Cc1cccc(NC(=O)CSc2nnc(NC(=O)CN3CCCCC3)s2)c1	x	x	n	n	x
Cc1cc(C(=O)NC(=S)Nc2ccccc2N2CCOCC2)ccc1[N+](=O)[O-]	u	x	28µM	n	n
SMILES	gsp ag	FUS suppressor	ALOX12 inh	Mito fusion act	gsp antagonist
CS(=O)(=O)N(CC(=O)N1CCN(c2ccccc2)CC1)c1cccc(Br)c1	n	n	28.2µM	n	n
CCC1c2ccsc2CCN1C(=O)CNC(=O)c1ccc(Cl)c(Cl)c1 (stereo not given)	x	x	n	x	x
Cc1ccc(Nc2nc(N/N=C/c3c[nH]c4ccccc34)nc(N3CCOCC3)n2)cc1	n[15.4 µM]	u	n	n	40µM
O=[S+]([O-])(c1ccccc1)N1CC2(CCCN2Cc2cccnc2)Cc2ccccc21 (stereo not given)	x	x	n[6.33 µM]	x	x
N#C/C(=C(/O)c1ccccc1F)c1nc2cc(C(F)(F)F)ccc2s1	n	n	n	n	u
Cc1ccc(C2=NOC(=O)/C2=C\c2ccccc2)cc1	n	n	u	x	n
O=C(/C=C/C(=O)c1ccc(Cl)cc1)c1ccccc1	x	x	2.5µM	x	x
N#C/C(=C/c1cccc(C#N)c1)C(=O)c1c[nH]c2cc(F)ccc12	x	x	11µM	x	x
Cc1ccccc1CN1CCC(N(C)Cc2ccccc2)CC1	x	x	0.56µM	x	x
Cc1[nH]c2ccccc2c1/C=N/Nc1nc(Nc2ccc(F)cc2)nc(N2CCOCC2)n1	n	n	n	n	n
CC(=O)c1cccc(OCc2coc(-c3ccc(Cl)cc3)n2)c1	x	x	n	x	x
C[C@]12CC[C@@H]3c4ccc(O)cc4CC[C@H]3[C@@H]1CC[C@@H]2O	x	n	n	23.1µM!	n
CC(C)NC(=O)NCCn1c(-c2ccccc2)nc2ccccc21	x	x	n	x	x
O=C(/C=C/c1ccccc1)OCC1C(COC(=O)/C=C/c2ccccc2)C1(Cl)Cl (stereo not given)	x	x	n	x	x
O=C(Nc1cccc(Cl)c1N1CCCCC1)c1ccc2c(c1)OCCO2	n	n	n	n	n
CCSc1nnc(NC(=O)C2Cc3ccccc3CN2S(=O)(=O)CC)s1 (stereo not given)	n[15.4 µM]	3.5µM	n	n	n
Nc1c(C(=O)c2ccc(Cl)cc2)oc2ccccc12	n	x	n	25.1µM	n
CCn1c2ccccc2c2cc(CN3CCN(Cc4ccccc4F)CC3)ccc21	x	n	28µM	x	x
Cc1ccc(-n2c(=O)[nH]c3c(oc4ccccc43)c2=O)cc1	u	n	n	n	n
CCOCCOC1CCN(C(=O)Nc2ccc(C(=O)OC)cc2)CC1	x	x	n	x	x
O=C(COC(=O)C1(c2ccc(F)cc2)CCCC1)Nc1ccc([N+](=O)[O-])cc1C(F)(F)F	x	x	n	x	x
O=C(Cc1c[nH]c2ccccc12)Nc1cccc(CO)c1	x	x	n	x	x
CCOc1ccccc1C(=O)Nc1ccc(S(=O)(=O)Nc2nccc(C)n2)cc1	6.31µM	n	n	n	n
O=C1C=C(c2cccc(Cl)c2O)C[C@@H](c2ccc3c(c2)OCO3)C1	n	n	u	11µM	n
Cc1cc(OCCN2CCC(Cc3ccccc3)CC2)ccc1[N+](=O)[O-]	n	n	6.3µM	n	n
SMILES	gsp ag	FUS suppressor	ALOX12 inh	Mito fusion act	gsp antagonist
CCOC(=O)C(NC(=O)Cc1c[nH]c2ccccc12)C(=O)OCC	x	x	n	x	x
COc1ccc(OC)c(CNC(=O)Cc2cccn2-c2ccc(C)cc2)c1	x	x	n	x	x
CN(C)c1ccc(CNC(=O)c2cc3cc(S(=O)(=O)N4CCCCC4)ccc3n2C)cc1	x	8.9µM	n	x	x
Cc1ccc(CC(=O)Nc2ccc(N(C)C)cc2)cc1	x	x	20µM	x	x
O=C(O)c1cccc(N2C(=O)/C(=C/c3ccc(SCc4ccc(Cl)cc4)o3)SC2=S)c1	n	n	3.5µM	n	n
Cn1c(SCC(=O)c2cc3cc(Cl)ccc3o2)nnc1-c1cccnc1	x	x	28µM	x	x
CCN1C(=O)[C@H]2[C@@H](c3ccc(-c4ccc(Cl)c(Cl)c4)cc3)N[C@@](C)(C(=O)OC)[C@H]2C1=O	x	32µM	40µM	n	n
O=C(Nc1cccc(F)c1)c1ccc2c(c1)CC(c1ccc(F)cc1)OC2=O (stereo not given)	x	x	n	x	x
Cn1c(=O)n(C)c2cc(SC3CCCCC3)c(NS(=O)(=O)c3cccc(Cl)c3)cc21	x	x	n	x	x

Source: PubChem (National Center for Advancing Translational Sciences (NCATS))
